About 2,100 (0.62%) of roughly 340,000 compounds were called active.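 The calls were made as follows: active = first-screen hits whose inhibition reached a set limit at any dose in the follow-up dose series; inconclusive = inhibition above the set first-screen limit but never retested; inactive = the rest.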 A selection follows. Measured potencies and affinities stand elsewhere.
What follows are molecules tested against Rac GTPase-activating protein 1 (Homo sapiens) (UniProt Q9H0H5) (assay: blockers of MgcRacGAP-driven Rac1 GTP hydrolysis – biochemical, ADP Hunter fluorescence, primary and confirmatory, confirmation (AID 624330;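 also: fluorescence reports GDP produced by GAP-driven GTP hydrolysis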)). Conditions: MgcRacGAP-stimulated Rac1 GTP hydrolysis, at 30 µM, active compounds read high, GST-tagged Rac1 F28L mutant substrate.
Chain of Rac GTPase-activating protein 1 (Homo sapiens) (Q9H0H5 whole entry, looked up): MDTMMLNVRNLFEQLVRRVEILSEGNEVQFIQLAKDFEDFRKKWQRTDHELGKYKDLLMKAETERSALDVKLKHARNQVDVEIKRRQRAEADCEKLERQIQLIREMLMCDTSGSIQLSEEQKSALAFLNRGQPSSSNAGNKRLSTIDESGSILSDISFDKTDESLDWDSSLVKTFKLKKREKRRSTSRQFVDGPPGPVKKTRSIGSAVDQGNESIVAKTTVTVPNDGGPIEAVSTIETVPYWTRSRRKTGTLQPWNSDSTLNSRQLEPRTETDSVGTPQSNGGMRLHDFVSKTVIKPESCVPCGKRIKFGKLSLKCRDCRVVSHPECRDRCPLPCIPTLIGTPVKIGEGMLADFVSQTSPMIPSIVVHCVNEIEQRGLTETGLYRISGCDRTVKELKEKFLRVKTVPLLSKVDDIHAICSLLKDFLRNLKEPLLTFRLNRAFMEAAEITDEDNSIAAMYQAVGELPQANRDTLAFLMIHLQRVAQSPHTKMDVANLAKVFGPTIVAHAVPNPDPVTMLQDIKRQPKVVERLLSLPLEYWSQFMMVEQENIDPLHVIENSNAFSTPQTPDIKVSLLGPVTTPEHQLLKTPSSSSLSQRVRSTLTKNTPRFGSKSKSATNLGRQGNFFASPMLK

inhibition, inactive:
CC1CCCCC1NC(=O)CSc1nnc(CC(=O)Nc2ccccc2F)n1C (centres undefined) 5.96%
O=C(C[C@@H]1C/C=C/CC[C@@H](Cc2ccc(F)cc2)C(=O)OCCNC1=O)N[C@H](CO)Cc1ccccc1 3.03%
COCC1CCN(Cc2cn(C)nc2-c2cccc(Cl)c2)C1 (centres undefined) 1.3%
O=C(CCc1nnc2ccc(NCc3ccc(F)cc3)nn12)NC1CCCC1 12.4%
c1ccc(CNCc2ccc3c(c2)OCO3)nc1 4.13%
CC(C)C(=O)N(Cc1ccc2c(c1)OCO2)Cc1ccccn1 7.22%
O=C(CN1CCCc2ccccc21)Nc1cccc(S(=O)(=O)N2CCCC2)c1 9.73%
CNCc1c(C)nn(-c2ccccc2)c1C 8.94%
CCn1ccnc1CN(C)Cc1nc(-c2ccccc2)no1 -3.37%
CC(=O)Nc1ccc(NC(=O)CSCc2ccccc2Cl)cc1 10.3%
C/C(=N\NC(=O)CSCc1ccccc1Cl)c1cccc(NC(=O)c2ccccc2)c1 4.95%
Cc1ccccc1Nc1nc(N)nc(COC(=O)c2ccc3c(c2)OCCO3)n1 12.6%
O=C(Nc1ccccc1C(=O)Nc1ccc(F)cc1)c1ccco1 6.4%
CCOc1ccc(S(=O)(=O)N2CCN(C(=O)c3ccc(C)c(S(=O)(=O)N4CCOCC4)c3)CC2)cc1 5.86%
COc1cc(OC)c(OC)cc1CN1CCN(C(=O)CC(C)C)CC1 12.8%
COc1ccc(CN2CCN(C(=O)CC(C)C)CC2)cc1 26.1%
CCOc1cc(CN2CCCCCC2)ccc1OC 25.5%
COc1ccc(C(=O)N2CCN(Cc3cc(OC)c(O)c(OC)c3)CC2)cc1OC 18.5%
COc1ccc(C(=O)N2CCN(C(=O)CC(C)C)CC2)cc1OC -1.21%
COc1ccc(CN2CCN(C(=O)CC(C)C)CC2)cc1Br 26.2%
C=CCN1C(=O)c2ccc(C(=O)N(C)CC(=O)Nc3ccccc3Cl)cc2C1=O -7.53%
CCOC(=O)c1ccc(NC(=O)c2nc[nH]c2C(=O)NCCCNC(=O)c2[nH]cnc2C(=O)Nc2ccc(C(=O)OCC)cc2)cc1 -0.79%
COc1ccc(N=Cc2c(O)c3ccccc3oc2=O)cc1 10.7%
COC(=O)c1ccccc1NC(=S)NC(=O)COc1ccccc1Cl 2.61%
CCOc1ccc(-n2c(-c3ccco3)n[nH]c2=S)cc1 15.8%
O=C(COC(=O)c1cccs1)NCCc1ccc(F)cc1 4.76%
CN1CCN(CC(=O)N2c3ccccc3C(C)(c3ccccc3)CC2(C)C)CC1 (centres undefined) 10.3%
CC1CC(C)(C)N(C(=O)CN2C(=O)CCC2=O)c2ccccc21 (centres undefined) -0.11%
CC1CC(C)(C)N(C(=O)CN2C(=O)c3ccccc3C2=O)c2ccccc21 (centres undefined) 2.35%
Cc1ccc2c(c1)C(C)CC(C)(C)N2C(=O)NC1CCCCC1 (centres undefined) 3.06%
CCN(CC)C(=O)[C@H]1C[C@H](CC(=O)NCCCN(C)C)C(=O)N2CCc3c([nH]c4ccc(Cl)cc34)[C@]12C 4.62%
O=C(NCc1ccccn1)C12CC3CC(CC(C3)C1)C2 3.08%
O=C(NCc1ccccn1)NC12CC3CC(CC(C3)C1)C2 1.18%
COc1cc(OC)c(OC)cc1/C=C1/C(=O)N=C(N)N1C 0.61%
CC(NC(=O)/C=C/c1ccco1)c1nc2ccccc2n1Cc1ccccc1F (centres undefined) -6.08%
O=c1c(-c2ccco2)[n+]([O-])c2ccccc2n1OCc1ccccc1 2.31%
Cc1c(Cl)cccc1NC(=O)CNCc1ccccc1F 5.19%
O=C(CNCc1ccccc1Cl)Nc1ccccc1N1CCCCC1 28.3%
CCCCn1c(N)c(N(CCOC)C(=O)CSCc2ccc(C)cc2)c(=O)[nH]c1=O 3.5%
Cc1ccc(NC(=O)CN(C)S(=O)(=O)c2cccs2)cc1C 2.54%
CCN=C1S/C(=C\c2sccc2C)C(=O)N1CC 8.79%
CC(C(=O)Nc1ccc2c(c1)OCO2)N(C)CC(=O)Nc1ccccc1Cl (centres undefined) 6.56%
CSc1ccccc1C(=O)NCc1ccc2c(c1)OCO2 3.84%
COc1ccc2c(c1)[nH]c1c(=O)n(/N=C/c3ccc(OC)c(COc4ccccn4)c3)cnc12 6.37%
CC(C)N1C(=O)S/C(=C/c2ccc(Sc3nc4ccccc4[nH]3)o2)C1=O 12.6%
CC(C)N1C(=O)S/C(=C\c2ccc(-c3ccc(Cl)c(C(=O)O)c3)o2)C1=O 14.4%
CCc1nc2ccccc2c(=O)n1NC(=O)c1c(O)c2ccccc2n(CC)c1=O 11.3%
CCn1c(COc2ccc(Cl)cc2)nnc1SCC(=O)Nc1ccc2c(c1)OCCO2 9.81%
NC1=NC(=O)C(=Cc2ccccc2)S1 -0.93%
COc1ccc(/C=C2\SC(c3ccc(C)cc3)=NC2=O)cc1OC -0.09%
COc1ccc(C2=NN(c3ccccc3)C(=O)/C2=C\c2ccc(O)c(OC)c2)cc1 4.88%
COc1ccc(/C=C2/SC(c3ccc(C)cc3)=NC2=O)cc1OC 11.7%
COc1cc(/C=C2\SC(N)=NC2=O)ccc1OCC(=O)Nc1ccccc1C 1.31%
O=C(CN1C(=O)S/C(=C\c2ccc(O)cc2)C1=O)c1ccccc1 2.23%
COc1cc(/C=C2/SC(=S)N(Cc3ccccc3)C2=O)ccc1O 11.1%
COc1ccc(/C=C2\SC(N)=NC2=O)cc1 3.78%
COc1ccc(N2CC(C(=O)Nc3nnc(SCC(=O)N4CCOCC4)s3)CC2=O)cc1 (centres undefined) 10.3%
CCCn1c(SCC(=O)Nc2cc(Cl)ccc2OC)nc(O)cc1=O 4.2%
CCOC(=O)C(CC)Sc1nc2c(c(=O)[nH]c(=O)n2C)n1C/C=C(/C)Cl (centres undefined) 13.4%

Source: PubChem BioAssay AID624330 (Southern Research Specialized Biocontainment Screening …, 2012)
